According to PubChem BioAssay AID2132 (NMMLSC, 2009):
Active and inactive are the calls of the source.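 The calls were made as follows: active = inhibition above 20%; inactive = the rest.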 Peptide text beside a SMILES is read from it. * marks the point of attachment. Cbz = O=C(OCc1ccccc1)*

Test: yeast 26S proteasome protease site inhibitors – biochemical, fluorogenic peptides, secondary, counter-screen for 26S proteasome disassembly project (AID 2132)
Conditions: fluorogenic peptide cleavage rate, with Ac-RLR-amc, at 100 µM, active compounds read high

Compound | inhibition
CC(C)C[C@@H](C=O)NC(=O)[C@H](CC(C)C)NC(=O)[C@H](CC(C)C)NC(=O)OCc1ccccc1 (Cbz-Leu-Leu-Leu-aldehyde) | 5% (inactive)
CC(=O)N1C(=O)C(=C2C=C(C)OC(C)=C2)c2ccccc21 | 20% (inactive)
